Calls of active or inactive are those of the source.
Experiments:
[1] = optical density shifts of acrAB sulA E. coli – strain DRC41, OD650, 48 h, E. coli filamentation inducer project, primary screen (AID 1152); conditions: higher = more signal, called active from +8 up or from −8 down;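 also: E. coli MC1000 strain DRC41 lacking acrAB efflux pump and sulA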
[2] = probe aLefty1 binding on compound microarray – biochemical, small-molecule microarray, 635/667 nm fluorescence, primary screen (AID 1153); conditions: higher = more signal;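 also: score merges spot fluorescence with signal-to-noise ratio from the scanned slide images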
[3] = plasmodial surface anion channel blockers, osmotic lysis – cell-based, P. falciparum Indochina, OD700, 1 h, primary screen (AID 1154); conditions: P. falciparum Indochina infected RBC osmotic lysis, higher = more signal, called active from +8 up or from −8 down
[4] = plasmodial surface anion channel blockers, osmotic lysis – cell-based, P. falciparum Indochina, OD700, 2 h, primary screen (AID 1155);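 also: lysis reports solute entry through the parasite surface anion channel PSAC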; conditions: P. falciparum Indochina infected erythrocytes, higher = more signal, called active from +8 up or from −8 down
[5] = changes in parasitized red cell lysis, either direction – P. falciparum Indochina, OD700, 3 h, PSAC antagonist project, primary screen (AID 1156); conditions: P. falciparum-infected erythrocytes, osmotic lysis, higher = more signal, called active from +8 up or from −8 down
[6] = plasmodial surface anion channel blockers, osmotic lysis – cell-based, P. falciparum Indochina, OD700, 18 h, primary screen (AID 1157); conditions: P. falciparum Indochina infected erythrocytes, osmotic lysis OD700, 18 h; higher = more signal, called active from +8 up or from −8 down
[7] = S6 kinase pathway phospho-S6 level changes – cell-based, A549, cytoblot, luminescence, serum-stimulated, primary screen (AID 1158); conditions: 5 h, higher = more signal;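 also: serum-stimulated A549 lung adenocarcinoma cells; signal is phosphorylated S6 detected by cytoblot immunostaining with HRP secondary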
[8] = target: NADPH oxidase 2 (Homo sapiens) (UniProt P04839); test: compounds shifting NOX2 Amplex Red fluorescence – cell-based, HEK293-NOX2, PMA-stimulated, NOX inhibitor project, primary screen (AID 1159); conditions: 45 min, higher = more signal, called active from +8 up or from −8 down; also: test concentration not given here
[9] = target: NADPH oxidase 4 (Homo sapiens) (UniProt Q9NPH5); test: compounds shifting NOX4 Amplex Red fluorescence – cell-based, HEK293-NOX4, tetracycline-induced, NOX inhibitor project, primary screen (AID 1160); conditions: HEK293-NOX4, Amplex Red H2O2 fluorescence, 45 min; higher = more signal, called active from +8 up or from −8 down
[10] = target: NADPH oxidase 5 (Homo sapiens) (UniProt Q96PH1); test: compounds shifting NOX5 Amplex Red fluorescence – cell-based, HEK293-NOX5, NOX inhibitor project, primary screen (AID 1161); conditions: HEK293-NOX5, ionomycin, 45 min, higher = more signal
Sequence of NADPH oxidase 5 (Homo sapiens) (Q96PH1 whole entry, looked up): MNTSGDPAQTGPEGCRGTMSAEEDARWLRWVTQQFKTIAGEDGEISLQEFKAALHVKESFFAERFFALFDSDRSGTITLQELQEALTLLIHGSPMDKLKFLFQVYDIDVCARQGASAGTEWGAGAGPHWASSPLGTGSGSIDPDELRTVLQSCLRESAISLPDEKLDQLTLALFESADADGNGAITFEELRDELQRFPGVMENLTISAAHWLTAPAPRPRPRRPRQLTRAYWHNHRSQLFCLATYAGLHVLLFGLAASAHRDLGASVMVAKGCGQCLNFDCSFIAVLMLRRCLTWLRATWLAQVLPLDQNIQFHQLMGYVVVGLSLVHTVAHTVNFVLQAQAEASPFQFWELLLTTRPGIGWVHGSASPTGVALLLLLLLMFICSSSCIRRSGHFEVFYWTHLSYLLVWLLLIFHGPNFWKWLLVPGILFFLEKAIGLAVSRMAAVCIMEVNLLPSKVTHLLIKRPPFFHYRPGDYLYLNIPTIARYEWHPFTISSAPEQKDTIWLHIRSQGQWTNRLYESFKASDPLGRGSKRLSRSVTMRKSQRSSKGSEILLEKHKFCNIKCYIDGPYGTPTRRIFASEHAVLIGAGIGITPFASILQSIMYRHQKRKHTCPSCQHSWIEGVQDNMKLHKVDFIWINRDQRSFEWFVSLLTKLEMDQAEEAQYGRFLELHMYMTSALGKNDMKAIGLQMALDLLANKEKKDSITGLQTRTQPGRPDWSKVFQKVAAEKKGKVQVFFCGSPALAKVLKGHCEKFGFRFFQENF

Sequence of NADPH oxidase 4 (Homo sapiens) (Q9NPH5 whole entry, looked up): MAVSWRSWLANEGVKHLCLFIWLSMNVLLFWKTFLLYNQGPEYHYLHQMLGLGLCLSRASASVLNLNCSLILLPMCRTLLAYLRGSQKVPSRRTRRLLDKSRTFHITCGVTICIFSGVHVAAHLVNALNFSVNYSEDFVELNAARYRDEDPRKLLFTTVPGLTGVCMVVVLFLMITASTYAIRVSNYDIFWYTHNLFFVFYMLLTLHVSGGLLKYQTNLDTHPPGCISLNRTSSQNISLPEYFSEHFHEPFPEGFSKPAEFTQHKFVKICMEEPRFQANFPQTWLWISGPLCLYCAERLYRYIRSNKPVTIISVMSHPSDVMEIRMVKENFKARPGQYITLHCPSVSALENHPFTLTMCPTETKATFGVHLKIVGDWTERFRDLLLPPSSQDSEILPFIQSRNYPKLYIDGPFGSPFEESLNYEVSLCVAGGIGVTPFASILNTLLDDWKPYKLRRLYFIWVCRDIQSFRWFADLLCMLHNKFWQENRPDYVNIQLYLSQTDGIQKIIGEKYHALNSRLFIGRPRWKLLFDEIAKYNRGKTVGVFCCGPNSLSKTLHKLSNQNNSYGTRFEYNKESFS
Sequence of NADPH oxidase 2 (Homo sapiens) (P04839 whole entry, looked up): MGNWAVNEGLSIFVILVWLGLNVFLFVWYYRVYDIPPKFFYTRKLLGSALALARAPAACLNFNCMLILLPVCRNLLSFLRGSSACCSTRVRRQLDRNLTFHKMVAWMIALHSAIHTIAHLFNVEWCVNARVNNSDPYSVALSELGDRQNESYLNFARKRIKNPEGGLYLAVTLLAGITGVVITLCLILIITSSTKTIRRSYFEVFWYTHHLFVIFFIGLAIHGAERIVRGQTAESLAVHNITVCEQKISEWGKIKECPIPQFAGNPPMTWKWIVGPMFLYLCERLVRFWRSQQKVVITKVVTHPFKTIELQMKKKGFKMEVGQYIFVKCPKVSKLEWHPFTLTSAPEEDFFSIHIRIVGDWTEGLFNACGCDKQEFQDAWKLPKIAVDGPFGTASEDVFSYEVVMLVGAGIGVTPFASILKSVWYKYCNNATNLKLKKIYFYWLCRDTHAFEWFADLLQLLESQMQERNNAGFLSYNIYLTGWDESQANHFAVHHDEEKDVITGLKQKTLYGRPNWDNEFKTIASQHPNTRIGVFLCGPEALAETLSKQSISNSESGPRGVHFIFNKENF

SMILES | z-score [1] | composite z-score [2] | z-score [3] | z-score [4] | z-score [5] | z-score [6] | z-score [7] | z-score [8] | z-score [9] | z-score [10]
C[C@H]1C2[C@H](Cc3ccccc3)NC(=O)[C@]23C(=O)N[C@@H](Cc2ccccc2)C(=O)N2CCC[C@H]2C(=O)NC/C=C/CC/C=C/C3[C@@H]2O[C@]12C (stereo not given in full) | -0.488 (inactive) | 0.32 | 1.13 (inactive) | 0.186 (inactive) | 0.0233 (inactive) | 0.599 (inactive) | -0.191 | 1.25 (inactive) | 1.11 (inactive) | 1.25
C=C(CCCC)/C(=C/C[C@@H](OC(C)=O)c1ccc(OCCO)cc1)c1cc(C(=O)OC)ccc1OC | -0.195 (inactive) | -0.0518 | 23.7 (active) | 6.34 (inactive) | 1.86 (inactive) | 1.19 (inactive) | -0.265 | -0.958 (inactive) | -1.43 (inactive) | -1.98
COC(=O)[C@@]1(Cc2ccc(OC)cc2)[C@@H]2[C@@H](CC(=O)[C@H]2CC(=O)C(=O)N(C)C)CN1C(=O)c1ccccc1 | -0.715 (inactive) | 2.12 | 2.94 (inactive) | 1.08 (inactive) | 0.63 (inactive) | 1.45 (inactive) | 0.58 | 0.337 (inactive) | 0.898 (inactive) | 0.427
CO[C@H]1O[C@H](CO)[C@@H](OC(=O)Nc2ccccc2)[C@@H]2OC(=O)[C@@H](Cc3ccccc3)C/C=C/C[C@H](Cc3ccccc3)C(=O)O[C@@H]12 | 0.364 (inactive) | -0.093 | 0.131 (inactive) | 0.162 (inactive) | 0.288 (inactive) | 0.0794 (inactive) | -0.0813 | -2.79 (inactive) | -0.266 (inactive) | -1.3
COCCOC(=O)N1C(=O)[C@@]2(c3cc(C#CCCO)ccc31)[C@H](c1ccc(O)cc1)N1[C@H](c3ccccc3)[C@H](c3ccccc3)OC(=O)[C@H]1[C@@H]2C(=O)NC[C@H](O)c1ccccc1 | 1.49 (inactive) | -0.218 | 3.31 (inactive) | 1.19 (inactive) | 0.624 (inactive) | 0.555 (inactive) | 0.0833 | 0.878 (inactive) | 0.521 (inactive) | -0.0839
COC(=O)C1(CC(C)C)C=C2C(=C(C)C(=O)C2C)CN1 (stereo not given) | -1.62 (inactive) | 1.59 | 0.71 (inactive) | -0.161 (inactive) | 0.396 (inactive) | 0.421 (inactive) | -0.164 | 0.425 (inactive) | -1.51 (inactive) | -2.83
C[N+](C)(C)CCCC[C@@H]1NC(=O)[C@H]2C[C@@H](C(=O)NCCCCCN)[C@@H](c3ccc(O)cc3)N2C1=O | 0.108 (inactive) | 0.14 | 0.105 (inactive) | 0.0643 (inactive) | -3.73 (inactive) | -0.0429 (inactive) | -0.0286 | 0.081 (inactive) | -0.0444 (inactive) | 0.204
C=C(CCCC)C(=O)CC[C@@H](OC(C)=O)c1ccc(OCCO)cc1 | 0.0142 (inactive) | 0.0533 | 7.67 (inactive) | 1.16 (inactive) | 0.888 (inactive) | 0.455 (inactive) | -0.222 | -1.4 (inactive) | -1.4 (inactive) | -1.87
COCCCNC(=O)[C@@]1(Cc2ccccc2I)c2ccccc2C(=O)N(Cc2ccccc2C(F)(F)F)[C@H]1c1ccc(CO)cc1 | -0.506 (inactive) | -0.142 | 3.42 (inactive) | 1.31 (inactive) | 2.09 (inactive) | 0.866 (inactive) | -0.55 | 0.227 (inactive) | -1.01 (inactive) | -1.42
COCCCNC(=O)[C@]1(Cc2ccccc2CN=[N+]=[N-])N=C(c2ccc(OCCCO)cc2)O[C@@H]1c1ccccc1N=[N+]=[N-] | 0.913 (inactive) | 0.87 | 33.7 (active) | 31.2 (active) | 1.91 (inactive) | 8.54 (active) | 0.0038 | -0.713 (inactive) | 1.06 (inactive) | 1.42
CC(C)(C)OC(=O)CC[C@@]1(C(N)=O)N=C(c2ccc(OCCCO)cc2)O[C@@H]1c1ccccc1CN=[N+]=[N-] | -0.216 (inactive) | 0.997 | 23.4 (active) | 5.68 (inactive) | -1.49 (inactive) | 0.739 (inactive) | 0.0301 | 1.11 (inactive) | 1.09 (inactive) | 0.369
O=C1O[C@H](c2ccccc2)[C@H](c2ccccc2)N2[C@H]1[C@@H](C(=O)N1CCCCCCC1)[C@]1(C(=O)Nc3ccc(C#CCCO)cc31)[C@H]2c1ccc(O)cc1 | 1.48 (inactive) | 3.06 | 1.01 (inactive) | -0.0898 (inactive) | 0.0261 (inactive) | 0.295 (inactive) | 0.0374 | 1.28 (inactive) | 0.892 (inactive) | 1.38
COCCOC(=O)N1C(=O)[C@@]2(c3cc(C#CCNC(N)=O)ccc31)[C@H](c1ccccc1OCCO)N1[C@H](c3ccccc3)[C@H](c3ccccc3)OC(=O)[C@H]1[C@@H]2C(=O)N1CCCCCCC1 | -0.583 (inactive) | 0.359 | 1.21 (inactive) | 0.696 (inactive) | 0.346 (inactive) | 0.238 (inactive) | -0.418 | 1.39 (inactive) | 1.05 (inactive) | 0.903

Source: PubChem BioAssay
